# Laboratory results published in the supplement of paper PMC12350171.
# Where a name gives a salt, the structure may show the parent alone.
# Tested on: Haemophilus parainfluenzae
# Test: growth AUC normalised to DMSO control (fraction of control); higher = less growth inhibition, active = hit call of the paper
# Settings: 20 µM;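 active = AUC significantly below DMSO controls by Student t-fit with adjusted P under 0.01; inactive = not significantly reduced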
# Procedure, shortened: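 Hemin and NAD were added to the medium for Haemophilus parainfluenzae. All pathogens, after two anaerobic passages, were inoculated at a starting OD578 of 0.01 into pre-reduced mGAM plates with 20 μM compound and 1% DMSO under breathable seals, and OD578 was read hourly for 24 h in three biological replicates. AUC of each growth curve was obtained with the trapezoidal rule up to the exponential-to-stationary transition and normalised to DMSO controls from the same plate.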
row,Structure (SMILES),growth AUC normalised to DMSO control
1,CC1=C(CC(=O)O)c2cc(F)ccc2/C1=C\c1ccc([S+](C)[O-])cc1 (centres undefined) [Sulindac],0.942 (inactive)
2,OCC(O)CN1CCN(c2ccccc2)CC1 (centres undefined) [Dropropizine],1.07 (inactive)
3,COc1ccccc1N1CCN(CCCCNC(=O)c2ccc3ccccc3c2)CC1,0.997 (inactive)
4,COc1cccc2c1C(=O)c1c(O)c3c(c(O)c1C2=O)C[C@@](O)(C(=O)CO)C[C@@H]3O[C@H]1C[C@H](N)[C@H](O)[C@H](C)O1 [Doxorubicin hydrochloride],0.979 (inactive)
5,CC1CCc2c(N3CCC(O)CC3)c(F)cc3c(=O)c(C(=O)O)cn1c23 (centres undefined) [Nadifloxacin],0.0309 (active)
6,N[C@@H](C(=O)N[C@@H]1C(=O)N2C(C(=O)O)=C(Cl)CS[C@H]12)c1ccccc1 [Cefaclor hydrate],0.97 (inactive)
7,CC(=O)N[C@@H](CC(=O)O)C(=O)N[C@@H](CCC(=O)O)C(=O)O [Spaglumic acid],1.04 (inactive)
8,CC(C)[N+](C)(CCOC(=O)C1c2ccccc2Oc2ccccc21)C(C)C [Propantheline bromide],0.988 (inactive)
9,Clc1ccc(COC(Cn2ccnc2)c2ccc(Cl)cc2Cl)c(Cl)c1 (centres undefined) [Miconazole],0.997 (inactive)
10,CO[C@@]1(NC(=O)C2SC(=C(C(N)=O)C(=O)O)S2)C(=O)N2C(C(=O)O)=C(CSc3nnnn3C)CS[C@@H]21 (some centres undefined) [Cefotetan],0.0395 (active)
11,COc1ccccc1OCC(O)CN1CCN(CC(=O)Nc2c(C)cccc2C)CC1 (centres undefined) [Ranolazine],1.03 (inactive)
12,CCOc1ccc2c(c1)C(C)=CC(C)(C)N2 [Ethoxyquin],0.94 (inactive)
13,CN1[C@@H]2CC[C@H]1C[C@@H](OC(=O)c1c[nH]c3ccccc13)C2 [Tropisetron hydrochloride],1 (inactive)
14,CCN[C@H]1C[C@H](C)S(=O)(=O)c2sc(S(N)(=O)=O)cc21 [Dorzolamide hydrochloride],1.03 (inactive)
15,C[C@H](CCC(=O)O)[C@H]1CC[C@H]2[C@@H]3[C@@H](O)C[C@@H]4C[C@H](O)CC[C@]4(C)[C@H]3CC[C@]12C [Urosiol],1.01 (inactive)
16,CC[C@H](C)C(=O)O[C@H]1CCC=C2C=C[C@H](C)[C@H](CC[C@@H]3C[C@@H](O)CC(=O)O3)[C@H]21 [Mevastatin],0.978 (inactive)
17,Cc1nc2n(c(=O)c1CCN1CCC(c3noc4cc(F)ccc34)CC1)CCCC2 [Risperidone],1 (inactive)
18,CC(=O)N(CC(O)CO)c1c(I)c(C(=O)NCC(O)CO)c(I)c(C(=O)NCC(O)CO)c1I (centres undefined) [Iohexol],0.981 (inactive)
19,O=C1c2c(O)cccc2Cc2cccc(O)c21 [Anthralin],1.39 (inactive)
20,CC(C(O)c1ccc(O)cc1)N1CCC(Cc2ccccc2)CC1 (centres undefined) [Ifenprodil tartrate],1.01 (inactive)

row,Structure (SMILES),growth AUC normalised to DMSO control
1,O=C(NCC1CCCCN1)c1cc(OCC(F)(F)F)ccc1OCC(F)(F)F (centres undefined) [Flecainide acetate],0.99 (inactive)
2,Nc1ccn([C@@H]2O[C@H](CO)[C@@H](O)C2(F)F)c(=O)n1 [Gemcitabine],1.1 (inactive)
3,CN(C(=O)C(Cl)Cl)c1ccc(OC(=O)c2ccco2)cc1 [Diloxanide furoate],0.954 (inactive)
4,Nc1nc(=O)[nH]cc1F [Flucytosine],0.95 (inactive)
5,CC(C)(C)NC(=O)[C@@H]1C[C@@H]2CCCC[C@@H]2CN1C[C@@H](O)[C@H](Cc1ccccc1)NC(=O)[C@H](CC(N)=O)NC(=O)c1ccc2ccccc2n1 [Saquinavir mesylate],1.63 (inactive)
6,CCN(CC)CCOC(=O)C1(c2ccc([N+](=O)[O-])cc2)CCCC1 [Nitrocaramiphen hydrochloride],1.01 (inactive)
7,CN1C(C(=O)Nc2ccccn2)=C(O)c2ccccc2S1(=O)=O [Piroxicam],1.01 (inactive)
8,O=C(c1ccccc1)c1ccc2n1CCC2C(=O)O (centres undefined) [Ketorolac tromethamine],0.972 (inactive)
9,CN1CCCCC1CCN1c2ccccc2Sc2ccc([S+](C)[O-])cc21 (centres undefined) [Mesoridazine besylate],0.987 (inactive)
10,NCc1ccccc1CC(=O)N[C@@H]1C(=O)N2C(C(=O)O)=C(CSc3nnnn3CC(=O)O)CS[C@H]12 [Ceforanide],0.0189 (active)
11,CCN(CC)CCCC(C)Nc1c2ccc(Cl)cc2nc2ccc(OC)cc12 (centres undefined) [Quinacrine dihydrochloride hydrate],0.879 (inactive)
12,CC[C@@]1(O)C(=O)OCc2c1cc1n(c2=O)Cc2cc3c(CN(C)C)c(O)ccc3nc2-1 [Topotecan],0.984 (inactive)
13,Cn1c(=O)c2c(ncn2C)n(C)c1=O [Caffeine],1.04 (inactive)
14,Cn1c(=O)c2[nH]cnc2n(C)c1=O [Aminophylline],1.04 (inactive)
15,N=C(N)N1CCc2ccccc2C1 [Debrisoquin sulfate],0.978 (inactive)
16,CCN(CC)CCNC(=O)c1ccc(N)cc1 [Procainamide hydrochloride],0.983 (inactive)
17,Cc1ccccc1N1C(=O)c2cc(S(N)(=O)=O)c(Cl)cc2NC1C (centres undefined) [Metolazone],0.966 (inactive)
18,COc1ccc([C@@H]2Sc3ccccc3N(CCN(C)C)C(=O)[C@@H]2OC(C)=O)cc1 [Diltiazem hydrochloride],0.988 (inactive)
19,Clc1cccc(Cl)c1NC1=NCCN1 [Clonidine hydrochloride],0.978 (inactive)
